Gal4-VP16 FLuc = VP16 counterscreen qHTS for inhibitors of ROR gamma transcriptional activity; Drosophila S2 Gal4-VP16 UAS-luciferase, luminescence, 20 h; Potency, µM (top dose mostly 53.6 µM), actives largely listed as inhibitors; 310,000 compounds, 3.5% hits;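 further: Gal4-VP16 expression switched on by copper sulfate through the metallothionein promoter; nearly all actives have a fitted effect of over 50% in size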
TDP1 inh = qHTS Assay for Inhibitors of Tyrosyl-DNA Phosphodiesterase (TDP1). Tyrosyl-DNA phosphodiesterase 1 (Homo sapiens), Q9NUW8. recombinant TDP1, AlphaScreen DNA substrate cleavage. Potency, µM (doses to about 130 µM), hits mostly inhibitors. 350,000 compounds, 0.28% hits; further: nearly all actives have a fitted effect of over 40% in size
Target sequence (Q9NUW8 whole entry, looked up): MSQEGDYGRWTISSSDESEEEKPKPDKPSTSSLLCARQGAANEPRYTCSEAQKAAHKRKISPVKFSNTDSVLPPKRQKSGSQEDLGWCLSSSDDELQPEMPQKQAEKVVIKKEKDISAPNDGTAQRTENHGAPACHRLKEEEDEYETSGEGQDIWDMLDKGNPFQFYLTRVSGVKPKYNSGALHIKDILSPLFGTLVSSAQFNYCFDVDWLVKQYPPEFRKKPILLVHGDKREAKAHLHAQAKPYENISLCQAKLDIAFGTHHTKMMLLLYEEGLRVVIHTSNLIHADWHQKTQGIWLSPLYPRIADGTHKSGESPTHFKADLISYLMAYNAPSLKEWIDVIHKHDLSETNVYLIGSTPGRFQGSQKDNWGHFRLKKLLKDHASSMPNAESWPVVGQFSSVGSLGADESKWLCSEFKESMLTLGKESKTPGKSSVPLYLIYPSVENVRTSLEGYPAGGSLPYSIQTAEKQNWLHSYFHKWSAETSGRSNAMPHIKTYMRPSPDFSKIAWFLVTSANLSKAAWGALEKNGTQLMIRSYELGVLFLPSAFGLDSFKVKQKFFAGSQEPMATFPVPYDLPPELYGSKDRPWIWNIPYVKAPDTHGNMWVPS
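Enzyme-compound mixtures sat 15 min at room temperature, followed by a 5 min reaction with 15 nM final substrate and 10 min with AlphaScreen beads. Recombinant human Tdp1 was used at 1 nM final.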
RORg inh = qHTS for inhibitors of ROR gamma transcriptional activity | Nuclear receptor ROR-gamma (Mus musculus), P51450 | Drosophila S2 Gal4-RORgamma UAS-luciferase reporter, 20 h | Potency, µM (doses to about 53.6 µM), most hits filed as inhibitors | 310,000 compounds, 5.4% hits | AID 2551, 2010; further: nearly all actives have a fitted effect of over 60% in size
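Stable Schneider cell line, Gal4 DNA-binding domain fused to ROR gamma, UAS-luciferase. Cmpd 1 hr RT → CuSO4 700 uM final → 20 hr RT → luciferase reagent 10 min → luminescence.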
TDP1 cell CPT = qHTS for Inhibitors of human tyrosyl-DNA phosphodiesterase 1 (TDP1): qHTS in cells in presence of CPT; chicken DT40 Tdp1-/-;hTDP1 cells + 20 nM CPT, ATP luminescence, 48 h; 420,000 compounds, 12% hits; AID 686979, 2013; Potency, µM (doses to about 46.2 µM), hits mostly inhibitors; further: nearly all actives have a fitted effect of over 55% in size
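Chicken DT40 Tdp1-/- cells complemented with human TDP1, 400 cells/well, exposed to compounds plus 20 nM camptothecin for at least 48 h at 37 C; viability read as ATP content by CellTiter-Glo luminescence.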
TDP1 cell noCPT = qHTS for Inhibitors of human tyrosyl-DNA phosphodiesterase 1 (TDP1): qHTS in cells in absence of CPT; 420,000 compounds, 15% hits; AID 686978, 2013; Potency, µM (top dose mostly 46.2 µM), most hits filed as inhibitors; DT40 Tdp1-/- hTDP1 cells, no CPT, ATP luminescence, 48 h; further: nearly all actives have a fitted effect of over 55% in size
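Stably hTDP1-transfected Tdp1-null chicken DT40 cells were treated with library compounds minus camptothecin and grown for at least 48 hr at 37 °C, after which cellular ATP was quantified by luminescence.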
Numbers stand for hits; - = inactive; ? = inconclusive; . = no result shown; [ ] = dose if it differs, or a comment. The list is not random: actives were taken first. Their share in the collection is about 19%. The call rests on the fitted dose curve; in most records, active means well fitted curve in the direction sought with a large enough effect; inconclusive means small, poorly fitted or top-dose-only effect, or another doubt; inactive means no such curve, though single readings can be large; an effect the other way counts as inactive or inconclusive.

SMILES	Gal4-VP16 FLuc	TDP1 inh	RORg inh	TDP1 cell CPT	TDP1 cell noCPT
CC(C)N(Cc1ccccc1)C(=O)COc1ccccc1	-	.	-	?	?
Cc1cc2ccccn2c1C(=O)c1cc([N+](=O)[O-])cc([N+](=O)[O-])c1	-	-	-	-	-
Cc1cc(N2CCC(C)CC2)nc(NCc2ccccc2)n1	-	-	?	?	16µM
Cc1cc(SCC(=O)c2cccs2)n2nc(C)c(-c3ccccc3)c2n1	5.6µM	-	3.2µM	?	?
CN(C(=O)Cn1cc(S(=O)(=O)Cc2ccccc2Cl)c2ccccc21)c1ccccc1	.	-	.	20.6µM	20.6µM
Cc1cccc(-n2c(N)c(C(=O)NCCN3CCOCC3)c3nc4ccccc4nc32)c1	-	-	-	?	18µM
Cc1c(C)n(Cc2ccccc2)c2ccc(C(=O)OCCCN(C)C)cc12	-	-	?	?	21µM
CCOc1ccc(-n2cc(C(=O)c3cc(Cl)ccc3O)cc(C#N)c2=O)cc1	-[10 µM]	-	?	-	-
COC1(OC)N=C(N)C2(C#N)C(c3ccc4c(c3)OCO4)C12C#N (stereo not given)	-	-	-	8.2µM	?
Cn1c(SCc2cc(=O)c3cc(Cl)ccc3[nH]2)nnc1-c1ccccc1	.	-	.	13µM	20.6µM
Cc1ccc(CNC(=O)C2CCN(S(=O)(=O)c3ccc4c(c3)CC(C)N4C(=O)C3CCC3)CC2)o1 (stereo not given)	-	-	-	?	29µM
COc1ccc(/C=N/n2cnnc2SCc2ccccc2)cc1	-	-	-	?	21µM
COc1cccc(CNc2nc3c(-c4cccc(C)c4)nnn3c3ccccc23)c1	.	-	.	-	?
O=C1N=C(N2CCN(c3ccccc3)CC2)S/C1=C\c1cn[nH]c1-c1ccccc1	-	-	-	21µM	13µM
O=C(Nc1nnc(SCc2c(Cl)cccc2Cl)s1)c1ccc2ncsc2c1	-	-	-	.	.
COc1ccc(C(=O)C2CCN(C(=O)c3ccc(OC)cc3)CC2)cc1	-	.	?	?	?
Cc1nnc(C)n1/N=C/c1cc(Br)cc(Br)c1O	?	-	?	-	-
O=C(c1ccccc1O)N1N=C(C(F)(F)F)CC1(O)c1ccc([N+](=O)[O-])cc1 (stereo not given)	10µM	-	11µM	-	?
CCN(CC)c1ccc(/C=N/Nc2ccccc2)c(O)c1	-	-	-	?	?
O=C(CSCc1cnn(-c2ccccc2)c1-n1cccc1)NCc1cccnc1	-	-	-	?	?
Cc1ccc(NC(=O)c2cccn2-c2nnc(N3CCCCC3)s2)cc1Cl	.	-	.	?	?
Cc1ccc(-c2csc(NC(=O)Cn3cnc4c3c(=O)n(C)c(=O)n4C)n2)cc1C	-	-	-	?	?
COc1ccc(OC)c(NS(=O)(=O)c2cc3c(cc2Cl)N(C(C)=O)CCO3)c1	.	-	.	.	.
CCC(C(=O)NCc1ccc(F)cc1)N(Cc1ccco1)C(=O)c1snc(C(N)=O)c1N (stereo not given)	-	-	-	-	-
CCCCCCn1c(=O)c(-c2ccccc2)c(O)c2ccccc21	-	-	-	-	-
SMILES	Gal4-VP16 FLuc	TDP1 inh	RORg inh	TDP1 cell CPT	TDP1 cell noCPT
CC1(C)Cc2c(c(N3CCOCC3)nc3sc4c(NCC5CCCO5)nnnc4c23)CS1 (stereo not given)	-	-	-	-	?
Fc1cccc(/C=C2\CCCC3=C2NC(=S)NC3c2cccc(F)c2)c1 (stereo not given)	3.5µM	-	2.8µM	?	21µM
COc1ccc(S(=O)(=O)CCC(=O)N2CCN(c3ccc(F)cc3)CC2)cc1	-	-	-	21µM	26µM
O=C(O)c1ccc(COc2ccccc2Cl)cc1	-	-	-	-	-
COc1cc(C(=O)N(C(C)C)C2CCCCC2)cc(OC)c1OC	.	.	.	12µM	10µM
CC1(C)CC2(C)OC(=N)C1(C#N)C2(C#N)C#N (stereo not given)	?	.	7.9µM	?	15µM
O=C(NNC1=C(C(=O)C(F)(F)F)CCC1)c1ccccc1O	?	-	11µM	16µM	21µM
O=C(Nc1cc(Cl)ccc1Cl)C1(c2cccs2)CCOCC1	.	-	.	16µM	21µM
CN(C)c1ccc(-c2ccnc3c2CC(C)(C(=O)Nc2cccc(Oc4ccccc4)c2)O3)cc1 (stereo not given)	.	.	.	-	-
Cc1cnc(NC(=O)CCc2ccccc2)s1	-	.	-[1.91 µM]	16µM	8.2µM
Cc1ccc2cc(C)c(SCC(=O)Nc3ccc(S(=O)(=O)N4CCCC4)cc3)nc2c1	-	.	-	?	?
CCOc1nc(Nc2ccc([N+](=O)[O-])cc2)nc(NC(C)(C)C)n1	-	-	-	-	-
C[C@]12C(=O)N(c3ccc(F)cc3)C(=O)N1[C@@H]1c3ccccc3OC[C@@H]1[C@H]2c1ccccc1	-	.	-	?	18µM
COc1ccc(CCNC(=O)c2ccc(N(C)S(=O)(=O)c3ccc(C)cc3)cc2)cc1	-	-	?	?	16µM
CCOc1ccccc1NC(=O)C1CCCN(S(=O)(=O)c2ccc3c(c2)C(C)(C)C(=O)N3C)C1 (stereo not given)	-	.	-	18µM	?
O=C(N/N=C/C1CC=CCC1)c1ccc(Cl)cc1O (stereo not given)	10µM	-	13µM	-	-
O=S(=O)(Nc1cccc(-c2ccc(N3CCCC3)nn2)c1)c1ccccc1C(F)(F)F	.	-	.	-	-
Clc1cccc(-n2cc(-c3ccccc3)c3c(N4CCCCC4)ncnc32)c1	.	-	.	16µM	23µM
Cc1ccc(C(=O)CN2C(=O)c3ccccc3S2(=O)=O)cc1	?	-	2.24µM	-	-
COc1ccc(Nc2nnc(-c3ccc(C(=O)NCCO)cc3)c3ccccc23)cc1	-	.	-	3.3µM	6.5µM
CN(Cc1ccccc1)C(=O)c1ccc(NC(=O)Cc2cccc(NC(=O)C3CCN(C(=O)C4CCCCC4)CC3)c2)cc1	.	-	.	?	?
Brc1c(CSc2nncn2-c2ccccc2)nc2ncccn12	-	-	-	-	-
COc1ccc(C(=O)NCC(=O)NCC(=O)OCC(=O)c2cccs2)cc1	-	-	-	-	-
Cc1ccc(S(=O)(=O)NCC(c2ccco2)N2CCN(c3ccccc3F)CC2)cc1 (stereo not given)	.	-	.	?	16µM
COc1ccc(C(=O)Nc2scc(-c3ccc(Cl)cc3Cl)c2C(N)=O)cc1	-	-	-	?	15µM
O=C(c1cnn2cccnc12)N1CCN(c2ccccc2)CC1	-	-	-	-	-
Cc1ccc(NC2=C(Cl)C(=O)OC2OC(C)C)cc1 (stereo not given)	-	-	-	-	-
CN(C)c1ccc(C(=O)/C=C/c2ccc(Br)cc2)cc1	-	-	?	-	?
CCOC(=O)[C@]12CCCC=C1N(Cc1ccco1)C(=O)[C@H](CC(=O)NCC13CC4CC(CC(C4)C1)C3)C2	.	.	.	26µM	?

Compound activity as filed in PubChem BioAssay.
